The list is not random: actives were taken first. Their share in the collection is about 1.4%.
TPT1 inh: Candida albicans TPT1 enzyme inhibitors, primary screen, biochemical, fluorescence polarization; tRNA 2'-phosphotransferase TPT1 (Candida albicans SC5314); recombinant caTPT1, FP RNA substrate dephosphorylation; inhibition, % at 5 µM; 300,000 tested, 0.81% active; AID 1962, 2009;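 active = inhibition above the mean of all tested compounds plus 3 SD, set per screening campaign, cut at about 24% in these data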;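 note: plate controls were DMSO alone for no effect and ferristatin control at 100 nM for full effect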
CRFBP-R2 agonist: agonists of CRF-BP/CRF-R2 complex, primary screen, cell-based, HEK293, calcium dye fluorescence, uHTS | CRF-binding protein / CRF receptor 2 complex (human) | calcium dye fluorescence (FLIPR); percent of saturating CRF peptide response | activation, % at 13.2 µM | 350,000 tested, 0.46% active;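 active = activation of at least 50%, plus an integration ratio under a set limit after plate pattern correction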;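 note: plate controls were neutral control wells without compound for no effect and CRF at EC100 for full effect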
IDE act: human IDE activators in live cells, primary screen, fluorescence polarization, HEK cells, FAbeta-B substrate | FAbeta-B cleavage; 0% vehicle, 100% cell-free pure enzyme wells | AID 493087, 2011 | activation, % at 5.96 µM | 340,000 tested, 0.073% active;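 active = activation above the mean of all tested compounds plus 3 SD, set per screening campaign, cut at about 17% in these data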
HNF4A DNA FP: change in binding of human HNF4A to DNA, primary screen, biochemical, fluorescence polarization, FITC-DNA. 1 h. AID 1224865, 2016. 360,000 tested, 0.3% active. Hepatocyte nuclear factor 4-alpha (Homo sapiens), P41235. activity change, % at 10 µM; in the data active = activity change above about 30%, passing the limit was not always enough
Target sequence (P41235 whole entry, looked up): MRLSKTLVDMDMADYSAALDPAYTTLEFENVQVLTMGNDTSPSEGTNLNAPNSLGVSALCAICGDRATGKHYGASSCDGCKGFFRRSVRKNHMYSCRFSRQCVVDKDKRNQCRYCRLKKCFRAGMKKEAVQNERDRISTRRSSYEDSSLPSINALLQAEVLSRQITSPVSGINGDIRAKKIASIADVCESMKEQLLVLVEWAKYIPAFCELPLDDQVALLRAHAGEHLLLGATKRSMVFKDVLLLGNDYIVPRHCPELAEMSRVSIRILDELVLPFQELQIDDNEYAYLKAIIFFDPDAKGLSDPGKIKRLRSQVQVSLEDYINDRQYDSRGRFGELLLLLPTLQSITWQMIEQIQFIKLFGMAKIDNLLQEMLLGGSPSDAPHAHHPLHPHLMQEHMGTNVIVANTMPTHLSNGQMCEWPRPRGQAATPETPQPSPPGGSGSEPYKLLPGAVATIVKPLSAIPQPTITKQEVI
IDE inh: human IDE inhibitors in live cells, primary screen, fluorescence polarization, HEK cells, FAbetaB substrate; FAbetaB cleavage; Insulin-degrading enzyme (Homo sapiens), P14735; 320,000 tested, 0.41% active; inhibition, % at 5.59 µM;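 active = percent inhibition above the average of all tested compounds plus 3 SD, set per screening campaign, cut at about 16% in these data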;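 note: IDE supplied by intact live HEK cells; FP after avidin binding of uncleaved biotin substrate so inhibition keeps polarization high; 0% = DMSO wells and 100% = 60 µM reference IDE inhibitor Ii1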
An asterisk follows results filed as active; x = no result given.

SMILES | TPT1 inh | CRFBP-R2 agonist | IDE act | HNF4A DNA FP | IDE inh
Nc1c2c(nc3ccccc13)CCC2 | -5 | 9 | 7 | 35* | 9
O=C1NC(=S)S/C1=C\c1ccc(SCc2ccco2)o1 | 90* | 2 | -7 | -21 | -6
CCN1/C(=C/c2ccc3cc(C)ccc3[n+]2CC)Sc2cc(C)ccc21 | x | 131* | -76 | 109* | x
CC(=O)C1=NN(c2ccccc2)C(c2cccs2)N1c1ccc(N(C)C)cc1 (configuration not stated) | -1 | 0 | -4 | 5 | -4
COc1ccc(NC(=O)CN(C)CC(=O)Nc2ccc3c(c2)CCC3)cc1 | -6 | -2 | -2 | -1 | 3
Cc1csc(/C(=N/OC(=O)c2ccco2)C(N)=O)n1 | -1 | 0 | 1 | 0 | 0
Cc1c(CN2CCC(CO)(CCOc3ccccc3)CC2)[nH]c2c(Cl)cccc12 | -5 | 0 | 28* | -1 | -4
O=C(CN(c1cccc(Cl)c1)S(=O)(=O)c1ccc(Cl)cc1)NCc1ccccn1 | 0 | 1 | 2 | -3 | -2
CCOC(=O)c1cnn2c(C)cc(-c3ccccc3)nc12 | 0 | -3 | 0 | 53* | 2
CCCCc1ccc(-c2csc(/C(C#N)=C\c3ccc(C)o3)n2)cc1 | 4 | 3 | -11 | 45* | -4
O=C(NCc1ccco1)C1CC(c2ccccc2C(F)(F)F)=NO1 (configuration not stated) | 3 | -1 | 2 | -1 | -1
Cc1ccccc1C(=O)NNC(=S)NC(=O)c1cccs1 | 1 | 99* | 3 | -5 | -1
CCC(=O)Nc1sc2c(c1C(N)=O)CCN(Cc1ccccc1)C2 | -1 | 35 | 3 | -4 | 8
Cc1cc(=O)[nH]c(NN=Cc2c(Cl)cccc2Cl)n1 | x | -4 | -2 | 7 | x
CCOC1=C/C(=C/c2c(N)n3nc(-c4ccccc4)sc3nc2=O)C=CC1=O | x | 73* | x | 32 | x
COC(=O)c1sc(N2C(=O)C(O)=C(C(=O)c3ccc(C)o3)C2c2ccc(F)cc2)nc1C (configuration not stated) | 26* | 2 | -4 | 16 | 2
Cn1cccc1/C=C1/SC(=O)N(CC(=O)N2CCCC2)C1=O | 4 | 7 | -3 | -1 | 0
Cc1ccc(C(C)NC(=O)/C(C#N)=C\c2c(C)[nH]c3ccccc23)cc1 (configuration not stated) | 2 | 11 | 2 | -1 | -2
COCO/C=C(\NC(C)=O)c1ccccc1 | x | 1 | 31* | 3 | 2
COc1ccc(OCc2n(CC(=O)OC3CC(C)CCC3C(C)C)c3ccccc3[n+]2C)cc1 (configuration not stated) | -3 | -1 | 18* | 4 | 0
C=CCN1C(=O)/C(=C2/Sc3ccc(OC)cc3N2CC)SC1=S | 6 | 68* | 3 | -1 | -1
Cc1[nH]n(-c2ccccc2)c(=O)c1C=Nc1ccc(S(=O)(=O)N=C(N)N)cc1 | 1 | 2 | 3 | -3 | 8
Cc1ccc(C2(C)NC(=O)N(CC(=O)N3CCc4ccccc43)C2=O)cc1 (configuration not stated) | x | 41 | -1 | -3 | -3
N#C/C(=C\c1cc2c(cc1Br)OCO2)C(=O)NCC1CCCO1 (configuration not stated) | -1 | -1 | 0 | 4 | -4
Cc1ccc(CNc2ncnc3c2cnn3C2CCCCO2)cc1 (configuration not stated) | x | 3 | 3 | -4 | x
SMILES | TPT1 inh | CRFBP-R2 agonist | IDE act | HNF4A DNA FP | IDE inh
O=C1c2ccccc2-c2onc3ccc(N4CCCC4)c1c23 | x | 83* | -4 | -5 | x
O=C(Nc1cccc2ncccc12)c1ccc2c(c1)OCCO2 | -5 | 57* | 0 | 0 | 4
O=C(CC1CCCCC1)c1c(O)c2ccccc2oc1=O | 2 | 70* | 4 | -3 | -1
Cc1ccccc1CC(=O)N1CCN(S(=O)(=O)c2cccs2)CC1 | 2 | 0 | -5 | -6 | 3
CCN(CC)S(=O)(=O)c1ccc(N2CCN(C)CC2)c(NC(=O)CN2C(=O)NC3(CCCCC3)C2=O)c1 | x | 3 | 0 | 2 | x
NC1=NC[C@H](CC2CCCCC2)N1CCc1cc(C(F)(F)F)cc(C(F)(F)F)c1 | 0 | 48 | 26* | -5 | 3
Cc1cccc(N2C(=O)C(O)=C(C(=O)c3cccs3)C2c2ccc(C(C)C)cc2)n1 (configuration not stated) | -3 | 62* | 1 | 3 | 8
COc1cccc(CSc2nc3ccccc3[nH]2)c1 | -1 | 3 | 2 | 32* | -6
COc1cccc(C(=O)N2CCN(Cc3ccccn3)CC2)c1 | 4 | 1 | 4 | 0 | -1
Cc1nc(C(F)(F)F)ccc1C(=O)N1CCC1(C)C(=O)NS(=O)(=O)c1ccc(C(C)(C)C)cc1 (configuration not stated) | x | x | x | -8 | x
COc1cc(C23CCCN(CCC(C(C)(C)C)C2)C32OCCO2)cc(OC)c1OC (configuration not stated) | x | x | x | 2 | x
O=C(/C=C/c1cccc2ccccc12)c1ccncc1 | 3 | 7 | -2 | 5 | -5
Cc1ccc(C)c(NC(=O)c2ccccc2NS(=O)(=O)c2cc([N+](=O)[O-])ccc2C)c1 | -2 | 63* | 7 | -1 | -2
Cc1ccc(C2=NN(S(=O)(=O)c3ccccc3)C(c3ccccc3O)C2)cc1 (configuration not stated) | x | 0 | -3 | 80* | x
CCCC1=[N+](CC(C)=O)CCn2c(C)ccc21 | -3 | 4 | 2 | 0 | -3
N#C/C(=C(/O)COC(=O)c1ccccc1O)c1nc2ccccc2s1 | 8 | 79* | -6 | 11 | -4
C#CCOCCOCCOCCNc1nc(N2CCN(C(=O)C([C@@H](C)O)n3cc([C@@H](N)CCCCN)nn3)CC2)nc(N2CCN(C(=O)[C@H](CCC(=O)O)n3cc([C@@H](N)[C@H](C)CC)nn3)CC2)n1 (some centres not stated) | x | 4 | -3 | -1 | 8
O=C1NC(=S)NC1=Cc1ccc2c(c1)CCC2 | x | -9 | -8 | 39* | x
CCOC(=O)C1(C)CCCN(C(=O)c2ccccc2C(F)(F)F)C1 (configuration not stated) | x | x | x | -2 | x

Source: PubChem
